Experimental data published in PubChem BioAssay (NCI).
This is part of a sample that, as a whole, favours compounds with a hit. Of some 83,000 tested, about 20% had one in any assay.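 Cells were grown in 96-well plates and exposed to the test compound at a single concentration for 48 hours; results are reported as percent growth, with values below 10 considered active.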 Unmarked numbers belong to inactive results. Calls of active or inactive are those of the source.

Experiments:
Assay in all cases: NCI-60 one-dose screen, 48 h (100 = growth as untreated, 0 = no growth, -100 = all killed)
Conditions in all cases: 10 µM unless noted
SK-MEL-2 melanoma = tested on: SK-MEL-2 melanoma
EKVX NSCLC = tested on: EKVX NSCLC
SN12C renal = tested on: SN12C renal
UO-31 renal = tested on: UO-31 renal
TK-10 renal = tested on: TK-10 renal
ACHN renal = tested on: ACHN renal
CAKI-1 renal = tested on: CAKI-1 renal
A498 renal = tested on: A498 renal
CCRF-CEM leukemia = tested on: CCRF-CEM leukemia
MOLT-4 leukemia = tested on: MOLT-4 leukemia
SR leukemia = tested on: SR leukemia
RPMI-8226 leukemia = tested on: RPMI-8226 leukemia
OVCAR-8 ovarian = tested on: OVCAR-8 ovarian
OVCAR-4 ovarian = tested on: OVCAR-4 ovarian
IGROV1 ovarian = tested on: IGROV1 ovarian
OVCAR-3 ovarian = tested on: OVCAR-3 ovarian
HL-60(TB) leukemia = tested on: HL-60(TB) leukemia
OVCAR-5 ovarian = tested on: OVCAR-5 ovarian
SK-OV-3 ovarian = tested on: SK-OV-3 ovarian
HS 578T breast = tested on: HS 578T breast

Structure (SMILES) | growth (SK-MEL-2 melanoma) | growth (EKVX NSCLC) | growth (SN12C renal) | growth (UO-31 renal) | growth (TK-10 renal) | growth (ACHN renal) | growth (CAKI-1 renal) | growth (A498 renal) | growth (CCRF-CEM leukemia) | growth (MOLT-4 leukemia) | growth (SR leukemia) | growth (RPMI-8226 leukemia) | growth (OVCAR-8 ovarian) | growth (OVCAR-4 ovarian) | growth (IGROV1 ovarian) | growth (OVCAR-3 ovarian) | growth (HL-60(TB) leukemia) | growth (OVCAR-5 ovarian) | growth (SK-OV-3 ovarian) | growth (HS 578T breast)
Cc1cc(N(CCCl)CCCl)ccc1C=Nc1ccc(-c2csc(-c3ccccc3)n2)cc1 | 97.2% | 111% | 64.4% | 59.9% | 113% | 80.5% | 32.7% | 97.7% | 46.5% | 22.5% | 31.4% | 77.3% | 91.3% | 89.6% | 93.2% | 89.7% |  |  |  | 
COCC1OC2OC3C(COC)OC(OC4C(COC)OC(OC5C(COC)OC(OC6C(COC)OC(OC7C(COC)OC(OC8C(COC)OC(OC1C(O)C2O)C(O)C8O)C(O)C7O)C(O)C6O)C(O)C5O)C(O)C4O)C(O)C3O (stereo unspecified) (tested in a mixture with another compound) | 65.7% | 105% | 97.6% | 97.3% | 146% | 107% | 102% | 111% |  | 99.6% | 91.3% |  | 114% | 111% | 184% | 119% | 132% | 104% | 117% | 105%
CO[C@@H]([CH2][Hg][O]C(=O)c1ccccc1)[C@@H]([CH2][Hg][O]C(=O)c1ccccc1)OC | 105% | 110% | 98.2% | 88.8% | 128% | 99% | 94.3% | 117% | -6.61% (active) | 27.4% | 50.2% | 92.2% |  | 93.8% | 96.4% | -92.8% (active) |  | 111% | 73.2% | 113%
ClC1OC(Cl)(Cl)C(Cl)(Cl)OC1(Cl)Cl (stereo unspecified) | 113% | 100% | 95.1% | 81.4% | 107% | 99.7% | 99% | 131% |  | 97.1% | 95% |  |  |  | 104% | 110% | 125% | 93.4% | 111% | 
O=C(O)CNCP(=O)(O)O | 98.5% | 106% | 101% | 72.8% | 108% | 123% | 100% | 117% | 90.9% | 92.4% | 95.3% | 99.1% | 104% | 111% | 106% | 119% |  | 120% | 113% | 121%
CCC(Br)(CC)C(=O)NC(N)=O | 109% | 107% | 103% | 93.2% | 104% | 109% | 98.2% | 104% | 102% | 99.2% | 105% | 109% | 113% | 101% | 110% | 111% |  | 101% | 114% | 106%
Nc1nc(=S)nc(N)[nH]1 | 101% | 92.9% | 80.5% | 74.1% | 136% | 103% | 101% | 98.4% |  | 90.4% | 71.3% |  | 104% |  | 87.6% |  | 92.6% | 89.1% | 102% | 
CC[C@@H](C)C(=O)O[C@H]1[C@H](O)[C@H]2[C@@H](CN3C[C@@H](C)CC[C@H]3[C@@]2(C)O)[C@@H]2C[C@]34O[C@]5(O)[C@@H](OC(=O)[C@@](C)(O)CC)CC[C@@]3(C)[C@@H]5[C@@H](OC(C)=O)[C@@H](OC(C)=O)[C@H]4[C@@]21O | 103% | 93.7% | 97.1% | 82.1% | 106% | 101% | 100% | 102% | 99.9% | 87.3% | 100% | 94.1% | 94.2% | 95.1% | 106% | 106% |  | 103% | 93.9% | 97.3%
O=[N+]([O-])c1ccc(OCc2ccc(S(=O)(=O)F)c(Cl)c2)c(Cl)c1 | 88.7% | 112% | 97.7% | 70% | 102% | 92.7% | 102% | 95.6% |  | 68.2% | 87.5% | 97.8% |  | 102% | 100% | 112% |  | 99% | 107% | 95.4%
O=CC1(c2ccccc2)CCN(Cc2ccccc2)CC1 | 117% | 101% | 107% | 83.9% | 115% | 112% | 97.9% |  | 102% | 99.4% | 97.8% | 102% |  | 103% | 108% | 105% | 97.8% | 107% | 114% | 115%
CCCn1cc2c3c(cccc31)[C@H]1C[C@@H](C)CN(C)[C@@H]1C2 | 134% | 94.9% | 81.6% | 36.1% | 96.8% | 94.6% | 83.8% | 71.3% | 86.9% | 77.6% | 71.4% | 48.4% | 89.1% | 80.6% | 35.1% | 84.4% |  | 84.4% | 87.9% | 83.6%
Cc1c2ccncc2c(C)c2c1[nH]c1ccccc12 | -85.8% (active) | -21.8% (active) | -75.8% (active) | -82.1% (active) | -81.3% (active) | -92.3% (active) | -90.7% (active) | -94.8% (active) |  | -24.4% (active) | -12.8% (active) |  | -14.2% (active) | -29.7% (active) |  | -86% (active) | -45.1% (active) | -90.8% (active) | -4.52% (active) | -47.3% (active)
CCOC(=O)C1C(C=C(C)C)C1(C)C (stereo unspecified) | 121% | 110% | 104% | 120% | 107% | 100% | 95.8% | 105% | 82.6% | 85.1% | 99.7% | 96.9% | 99.6% | 116% | 120% | 103% |  | 80.5% | 105% | 115%
O=[N+]([O-])c1ccc2scc3c4ccccc4nc-3c2c1 | -63.2% (active) | 37.1% | -36% (active) | -85.4% (active) | -53.7% (active) | -97.5% (active) | -40.6% (active) | 44.9% | -12.3% (active) | -11.7% (active) | 15.9% | -29.5% (active) | -62.3% (active) | -88.5% (active) | -59% (active) | -99% (active) |  | -77.1% (active) | 45.8% | -2.07% (active)
CC1OC(=O)C(C(C)C)NC(=O)C(C(C)C)OC(=O)C(C(C)C)NC(=O)C(C)OC(=O)C(C(C)C)NC(=O)C(C(C)C)OC(=O)C(C(C)C)NC(=O)C(C)OC(=O)C(C(C)C)NC(=O)C(C(C)C)OC(=O)C(C(C)C)NC1=O (stereo unspecified) | -22.4% (active) | -23.9% (active) | 3.04% (active) | 6.58% (active) | 24.6% | -16.5% (active) | -5.02% (active) | -53.2% (active) | -20.1% (active) | -26.4% (active) | -14.6% (active) | -23.2% (active) |  | -17% (active) | -25% (active) | -18.9% (active) |  | -39.6% (active) | -13.3% (active) | -63.9% (active)
